Experimental data from PubChem BioAssay (NCI).
This is part of a sample that, as a whole, favours compounds with a hit. Of some 79,000 tested, about 15% had one in any assay. Calls of active or inactive are those of the source. No stated cut-off is given here; in the data, active means growth inhibition above about 70%; inactive means the rest.

Columns and labels:
[1] = NCI Yeast Anticancer Drug Screen. Data for the rad52 strain (AID 147);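 further: 0% = growth of vehicle-treated control cultures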; conditions: S. cerevisiae rad52 mutant growth inhibition, stronger effect = higher value
Outline: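 Here a repair-compromised yeast strain receives each compound; its growth is then quantified and normalised to vehicle-only controls.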

[2] = NCI Yeast Anticancer Drug Screen. Data for the wt1 strain (AID 149);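 further: 0% = growth of vehicle-treated wt1 cultures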; conditions: S. cerevisiae wt1 strain (SPY 50644) growth inhibition, stronger effect = higher value
Outline: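 Each compound is tested on wt1 yeast and the loss of growth versus vehicle gives the inhibition value.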

[3] = NCI Yeast Anticancer Drug Screen. Data for the rad50EPP+ strain (AID 151);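 further: 0% = growth of vehicle-treated control cultures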; conditions: S. cerevisiae rad50 mutant strain, stronger effect = higher value
Outline: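 Read-out is yeast growth inhibition relative to vehicle; cells used were the rad50EPP+ strain.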

[4] = NCI Yeast Anticancer Drug Screen. Data for the mgt1 strain (AID 153); conditions: S. cerevisiae mgt1 mutant growth inhibition, stronger effect = higher value
Outline: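 Measured: inhibition of mgt1 yeast growth by compound, normalized to vehicle-treated cultures.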

[5] = NCI Yeast Anticancer Drug Screen. Data for the rad50 strain (AID 155);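 further: 0% = growth of vehicle-only cultures of the same strain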; conditions: S. cerevisiae rad50 strain growth inhibition, stronger effect = higher value
Outline: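 Vehicle-treated cultures provide the reference for the growth inhibition reported for compound-exposed, repair-deficient yeast.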

[6] = NCI Yeast Anticancer Drug Screen. Data for the mec2-1 strain (AID 157); conditions: S. cerevisiae mec2-1 strain, stronger effect = higher value
Outline: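 Using mec2-1 yeast: add compound, measure growth, express inhibition versus vehicle-treated cultures.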

[7] = NCI Yeast Anticancer Drug Screen. Data for the rad14 strain (AID 159);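 further: 0% = growth of vehicle-treated control cultures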; conditions: S. cerevisiae rad14 strain growth inhibition, stronger effect = higher value
Outline: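 Inhibition of growth is reported for a repair-deficient yeast mutant following compound treatment, calculated relative to cultures that received vehicle.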

[8] = NCI Yeast Anticancer Drug Screen. Data for the sgs1 mgt1 strain (AID 161);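 further: 0% = growth of cultures given vehicle only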; conditions: S. cerevisiae sgs1 mgt1 strain, stronger effect = higher value
Outline: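 Yeast cells carrying a defined DNA-repair defect were exposed to test compounds. Growth inhibition was measured relative to vehicle-treated controls.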

[9] = NCI Yeast Anticancer Drug Screen. Data for the CLN2oe strain (AID 163);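 further: 0% = growth of vehicle-only control cultures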; conditions: S. cerevisiae CLN2oe strain, stronger effect = higher value
Outline: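 Whole-cell yeast growth assay. A strain engineered for altered cell-cycle control received compound, and inhibition relative to vehicle-treated cultures was recorded.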

[10] = NCI Yeast Anticancer Drug Screen. Data for the cln2 rad14 strain (AID 165);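 further: 0% = growth equal to vehicle treated cultures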; conditions: S. cerevisiae cln2 rad14 strain, stronger effect = higher value
Outline: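 Yeast strain cln2 rad14, bearing defects in cell cycle control and DNA repair, serves as the test system; values reflect growth inhibition compared with vehicle.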

[11] = NCI Yeast Anticancer Drug Screen. Data for the bub3 strain (AID 167); conditions: S. cerevisiae bub3 mutant strain, stronger effect = higher value
Outline: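 Mutant yeast screening strain plus compound; vehicle-treated cultures serve as the 0% inhibition reference.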

[12] = NCI Yeast Anticancer Drug Screen. Data for the wt2 strain (AID 169); conditions: S. cerevisiae wt2 strain growth inhibition, stronger effect = higher value
Outline: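 Treated yeast vs. vehicle-treated yeast: growth inhibition determined.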

[13] = NCI Yeast Anticancer Drug Screen. Data for the sgs1 strain (AID 173);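 further: 0% = growth of vehicle-only control cultures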; conditions: S. cerevisiae sgs1 mutant, stronger effect = higher value
Outline: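 A genetically defined yeast mutant is incubated with the test compound, and its growth is compared to that of the same strain given vehicle.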

[14] = NCI Yeast Anticancer Drug Screen. Data for the mlh1 rad18 strain (AID 175); conditions: S. cerevisiae mlh1 rad18 strain growth inhibition, stronger effect = higher value
Outline: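 Steps: expose repair-defective yeast to compound; measure growth; express inhibition against vehicle-treated controls.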

[15] = NCI Yeast Anticancer Drug Screen. Data for the rad18 strain (AID 177); conditions: S. cerevisiae rad18 mutant growth inhibition, stronger effect = higher value
Outline: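 Measured value is growth inhibition of a yeast strain bearing a DNA repair alteration, referenced to vehicle-treated cells.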

[16] = NCI Yeast Anticancer Drug Screen. Data for the mlh1 strain (AID 171);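 further: 0% = growth of vehicle-treated control cultures of the same strain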; conditions: S. cerevisiae mlh1 strain growth inhibition, stronger effect = higher value
Outline: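 A yeast strain with a defined genetic lesion serves as the test organism. Cultures receive compound or vehicle, and growth is measured.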

[17] = at 5.0 µM (retest, dose inferred, filed as 0.5)
[18] = at 50.0 µM (retest, dose inferred, filed as 5.0)

Measured: growth inhibition

CCCCCOC(=S)SC(=O)OCC
active: [1]; at 100.0 µM 94% | [4]; at 100.0 µM 92% | [5]; at 33.0 µM 84% | [5]; [18] 95% | [5]; at 50.0 µM 98% | [5]; at 100.0 µM 95% | [6]; [18] 95% | [6]; at 50.0 µM 98.5% | [6]; at 100.0 µM 86% | [7]; at 100.0 µM 92% | [8]; [18] 97% | [8]; at 50.0 µM 97.7% | [11]; at 33.0 µM 82% | [11]; [18] 96% | [11]; at 50.0 µM 96.8% | [11]; at 100.0 µM 94% | [12]; at 100.0 µM 90% | [13]; at 33.0 µM 90% | [13]; at 100.0 µM 97% | [14]; [18] 96% | [14]; at 50.0 µM 96.6% | [15]; at 33.0 µM 90% | [15]; at 100.0 µM 98%
inactive: [1]; at 1.2 µM 0% | [1]; at 3.7 µM 7% | [1]; at 11.0 µM 27% | [1]; at 33.0 µM 63% | [2]; at 1.2 µM -4% | [2]; at 3.7 µM -1% | [2]; at 11.0 µM 8% | [2]; at 33.0 µM 35% | [2]; at 100.0 µM 64% | [3]; at 1.2 µM -3% | [3]; at 3.7 µM 9% | [3]; at 11.0 µM 18% | [3]; at 33.0 µM 30% | [3]; at 100.0 µM 36% | [4]; at 1.2 µM -4% | [4]; at 3.7 µM -2% | [4]; at 11.0 µM 6% | [4]; at 33.0 µM 37% | [5]; at 1.2 µM 1% | [5]; at 3.7 µM 32% | [5]; [17] 20% | [5]; at 11.0 µM 51% | [6]; at 1.2 µM -3% | [6]; at 3.7 µM 3% | [6]; [17] 27% | [6]; at 11.0 µM 26% | [6]; at 33.0 µM 48% | [7]; at 1.2 µM -5% | [7]; at 3.7 µM -4% | [7]; at 11.0 µM 12% | [7]; at 33.0 µM 42% | [8]; [17] 33% | [9]; at 1.2 µM -7% | [9]; at 3.7 µM -6% | [9]; at 11.0 µM -7% | [9]; at 33.0 µM 1% | [9]; at 100.0 µM 30% | [10]; [17] 9% | [10]; [18] 53% | [10]; at 50.0 µM 64.8% | [11]; at 1.2 µM 2% | [11]; at 3.7 µM 6% | [11]; [17] 55% | [11]; at 11.0 µM 40% | [12]; at 1.2 µM -4% | [12]; at 3.7 µM 6% | [12]; at 11.0 µM 4% | [12]; at 33.0 µM 39% | [13]; at 1.2 µM -3% | [13]; at 3.7 µM 4% | [13]; at 11.0 µM 45% | [14]; [17] 43% | [15]; at 1.2 µM -5% | [15]; at 3.7 µM 5% | [15]; at 11.0 µM 33%

COc1cccc2c1C(=O)c1c(O)c3c(c(O)c1C2=O)C[C@@](O)(C(C)=O)C[C@@H]3OC1CC(OC(C)=O)C(OC(C)=O)C(C)O1 (stereo partly specified)
active: [5]; [18] 76% | [8]; [17] 98% | [8]; [18] 96% | [8]; at 50.0 µM 77% | [10]; [17] 96% | [10]; [18] 97% | [11]; [17] 98% | [11]; [18] 97% | [11]; at 50.0 µM 75.7% | [14]; at 50.0 µM 82.7%
inactive: [1]; at 1.2 µM -12% | [1]; at 3.7 µM -7% | [1]; at 11.0 µM 37% | [1]; at 33.0 µM 48% | [1]; at 100.0 µM 40% | [2]; at 1.2 µM -26% | [2]; at 3.7 µM -43% | [2]; at 11.0 µM -46% | [2]; at 33.0 µM -24% | [2]; at 100.0 µM -28% | [3]; at 1.2 µM -11% | [3]; at 3.7 µM -16% | [3]; at 11.0 µM -7% | [3]; at 33.0 µM 7% | [3]; at 100.0 µM 36% | [4]; at 1.2 µM -41% | [4]; at 3.7 µM -51% | [4]; at 11.0 µM -33% | [4]; at 33.0 µM -22% | [4]; at 100.0 µM -11% | [5]; at 1.2 µM -40% | [5]; at 3.7 µM -11% | [5]; [17] 22% | [5]; at 11.0 µM 39% | [5]; at 33.0 µM 51% | [5]; at 50.0 µM 56.2% | [5]; at 100.0 µM 47% | [6]; at 1.2 µM -64% | [6]; at 3.7 µM -46% | [6]; [17] 13% | [6]; at 11.0 µM -34% | [6]; at 33.0 µM -25% | [6]; [18] 41% | [6]; at 50.0 µM 60% | [6]; at 100.0 µM 1% | [7]; at 1.2 µM -35% | [7]; at 3.7 µM -3% | [7]; at 11.0 µM -6% | [7]; at 33.0 µM 10% | [7]; at 100.0 µM 29% | [9]; at 1.2 µM 3% | [9]; at 3.7 µM -2% | [9]; at 11.0 µM 12% | [9]; at 33.0 µM 11% | [9]; at 100.0 µM 19% | [10]; at 50.0 µM 17.3% | [11]; at 1.2 µM -54% | [11]; at 3.7 µM -38% | [11]; at 11.0 µM -50% | [11]; at 33.0 µM -35% | [11]; at 100.0 µM -4% | [16]; at 1.2 µM -41% | [16]; at 3.7 µM -37% | [16]; at 11.0 µM -30% | [16]; at 33.0 µM -8% | [16]; at 100.0 µM 18% | [13]; at 1.2 µM -17% | [13]; at 3.7 µM -23% | [13]; at 11.0 µM -14% | [13]; at 33.0 µM -3% | [13]; at 100.0 µM -9% | [14]; [17] 23% | [14]; [18] 62%
